In PubChem BioAssay (Tox21) one finds Potency data, which are given here for 40 compounds.

Results filed as inconclusive are left out. A call without a number means that no potency is given here. Calls of active or inactive are those of the source. Calls come from the whole dose curve; as a rule, active = well fitted cell-killing curve with a large enough effect in the repeat runs; inconclusive = weak or mixed curves, or effect the other way; inactive = no such curve, though single readings can be large or run the other way.

The assay is described as follows: qHTS assay to identify small molecule antagonists of the retinoid-related orphan receptor gamma (ROR-gamma) signaling pathway - cell viability counter screen (AID 1159520). Note: nearly all actives have a fitted effect of over 50% in size. The following applies: Tet-on RORgamma CHO cells viability, ATP luminescence, 16 h; series mostly up to 92.4 µM. From the text:
U.S. Tox21 Program National Center for Advancing Translational Sciences [NCATS] NIH Chemical Genomics Center [NCGC] U.S. Environmental Protection Agency [EPA] National Institutes of Environmental Health Sciences [NIEHS] National Toxicology Program [NTP] U.S. Food and Drug Administration [FDA] Tox21 Assay Overview: Nuclear steroid hormone receptors are involved in many biological processes including inflammatory responses, cell proliferation, and apoptosis. Environmental factors or compounds disrupting these nuclear receptor pathways and gene expression may promote susceptibility to immunotoxicants and autoimmune diseases. One important group of these expression factors are the retinoid-related orphan receptors. To assess compounds that may interfere with the retinoid-related orphan receptor gamma (ROR-gamma) transcription factor, a cell-based luciferase assay was used. The CHO cell-based assay utilizes a TET-inducible ROR expression factor and ROR response element-LUC reporter gene. Reporter gene activity was induced using Doxycycline Hyclate and measured after 16 hr incubation. Tet-on ROR gamma CHO cells were used to screen against the Tox21 10K compound library for cytotoxicity by measuring the viability of the cells based on the quantitation of the ATP.
Tox21 Assay Protocol Summary: Tet-on ROR gamma CHO cells were dispensed at 1,000 cells in 4 uL of culture medium per well into white wall/solid bottom 1536-well plates using a Multidrop Combi (Thermo Scientific, Waltham, MA) dispenser. Following incubation at 37 C and 5% CO2 for 4 hr, 23 nL of compounds dissolved in DMSO, positive controls or DMSO only were transferred by a Pintool station (Kalypsys, San Diego, CA) and after 2 hr incubation at 37 C, one ul of 1 uM (final concentration) of Doxycycline Hyclate was added to all the wells by using a Flying Reagent Dispenser (FRD) (Aurora Discovery, San Diego, CA). After 16 hr incubation at 37 C and 5% CO2, 5 uL of CellTiter-Glo reagent (Promega Corporation, Madison, WI) was added to each assay plate using FRD. After 30 min incubation at room temperature, luminescence was quantified on a ViewLux plate reader (Perkin Elmer, Waltham, MA).
On the technique in general: In qHTS, concentration-response curves come from the screen itself.
Take `CC(=O)Nc1cccc(N)c1`: the Potency entry is “inactive”. The entry for `CCC[Si](OC)(OC)OC` is “inactive”. Regarding `CC(C)(C)c1ccc(CCC=O)cc1`, the Potency result is “inactive”. The result for `Cc1cc(SC2=C(O)C[C@@](CCc3ccc(N)cc3)(C(C)C)OC2=O)c(C(C)(C)C)cc1CO` reads “inactive”; that for `Cc1cccc(C)c1NC(=O)CN1CCCC1`, “inactive”; that for `COc1ccc(/C=C/c2cc(OC)cc(=O)o2)cc1`, “inactive”. The entry for `COc1cc(CNC(=O)CCCC/C=C/C(C)C)ccc1O` is “inactive”; for `CC(C)(C)c1cc(C=O)cc(C(C)(C)C)c1O` it is “inactive”; for `C=CC(=O)OCCCCCCCCCC` it is “inactive”. `O=P(c1ccccc1)(c1ccccc1)c1ccccc1`: the Potency result was “inactive”.

Take `CCC(=O)O[C@@H]1C[C@H]2CC[C@]1(C)C2(C)C`: the Potency result is “inactive”. Turning to `C/C(=C\C(C)CC(C)CC(C)C)C1CC(=O)OC1=O` (stereo not given), the Potency entry is “inactive”. As for `Cc1ccc2ccccc2c1[N+](=O)[O-]`, the Potency result is “inactive”. With `C=C(C)C(=O)OCCCCCCCCCCOC(=O)C(=C)C`, the Potency entry is “inactive”.

For the compound `Cc1ccc(NC(=O)c2ccc(CN3CCN(C)CC3)cc2)cc1Nc1nccc(-c2cccnc2)n1`, the Potency entry was “inactive”. Turning to `CC1(C)C(=O)NC(=O)N1CO`, the Potency entry is “inactive”. Regarding `N#CCCCC(C#N)CCC#N` (stereo not given), the Potency entry is “inactive”.

Consider `O=[N+]([O-])c1ccccc1CCO`, for which the Potency entry is “inactive”. The entry for `O=C(O)CNc1ccccc1` is “inactive”. As to `O=C(OCCCCCOC(=O)c1ccccc1)c1ccccc1`, the Potency entry is “inactive”.

Turning to `CC(COc1ccccc1)NC(C)C(O)c1ccc(O)cc1` (stereo not given), the Potency entry is “inactive”. The result for `Clc1cccc(C(c2ccc3nc[nH]c3c2)n2ccnc2)c1` (stereo not given) reads “inactive”. Turning to `CO[C@@H]1[C@@H](O[C@@H]2O[C@H](C)[C@@H](O[C@H]3C[C@@](C)(O)[C@@H](O)[C@H](C)O3)[C@H](N(C)C)[C@H]2O)[C@@H](CC=O)C[C@@H](C)[C@@H](O[C@@H]2CC[C@H](N(C)C)[C@@H](C)O2)/C=C/C=C/C[C@@H](C)OC(=O)C[C@H]1OC(C)=O`, the Potency entry was “inactive”.

As to `C[C@H](N)C(=O)N[C@@H](C)C(=O)NC1[C@H]2CN(c3nc4c(cc3F)c(=O)c(C(=O)O)cn4-c3ccc(F)cc3F)C[C@@H]12` (stereo not given in full), the Potency result was “inactive”. The result for `CCC(C)CCCC(C)(C)O` (stereo not given) reads “inactive”; that for `CCCCCCOC(=O)c1ccccc1`, “inactive”. `O=C(O)CCc1nc2ccccc2[nH]1`: the Potency result is “inactive”. In the case of `O=C(Nc1ccccc1)c1cc([N+](=O)[O-])ccc1Cl`, the Potency result was “inactive”. In the case of `c1ccc(CN(Cc2ccccc2)Cc2ccccc2)cc1`, the Potency result is “inactive”.

On to `O=c1[nH]nc(-c2ccc([N+](=O)[O-])o2)o1`, for which the Potency entry was “inactive”. Take `CCc1cnc(C(=O)O)c(C(=O)O)c1`: the Potency result is “inactive”. The result for `S=c1[nH][nH]c(=S)s1` reads “inactive”; that for `Nc1nc(Cl)nc2c1ncn2[C@H]1C[C@H](O)[C@@H](CO)O1`, “inactive”.

For `CCCC1CCOC(C)S1` (stereo not given), the Potency entry is “inactive”. For the compound `Clc1ccccc1-c1nc(-c2ccncc2)no1`, the Potency result was “inactive”. The result for `O=C(O)c1ccc2cc(O)ccc2c1` reads “inactive”. The entry for `CC(C)=CCC[C@H](C)CCO` is “inactive”; for `Cc1ccc(NC=O)c(C)c1` it is “inactive”; for `O=Cc1ccc(Cl)c([N+](=O)[O-])c1` it is “inactive”. As for `OCCc1ccncc1`, the Potency result was “inactive”.
